Sampled rows, rich in hits. Any-hit rate of the full collection: about 10%.
JMJD2A Tudor inh: inhibitors of human JMJD2A Tudor domain | O75164 | AlphaScreen JMJD2A-Tudor / H3K4me3 peptide binding | Potency, µM (titrated, usually from 114 µM), for the others: at the highest dose activity change, negative = inhibition, usual class: inhibitors | actives 4.4% (n = 390,000) | AID 504339; further: potency means the concentration at half of the fitted maximal effect; on the % scale 0 is the no-effect control and ±100 the full control effect; nearly all actives have a fitted effect of over 50% in size
G9a inh: G9a (human) methyltransferase inhibition; Q96KQ7; actives 8.8% (n = 350,000); G9a H3K9 monomethylation, AlphaScreen, 2 h; Potency, µM (titrated, usually from 102 µM), without a hit: at the highest dose activity, negative = inhibition, hits mostly inhibitors; further: potency means the concentration at half of the fitted maximal effect; on the % scale 0 is the no-effect control and ±100 the full control effect; nearly all actives have a fitted effect of over 75% in size
Target sequence (Q96KQ7 913-1193 limits assumed): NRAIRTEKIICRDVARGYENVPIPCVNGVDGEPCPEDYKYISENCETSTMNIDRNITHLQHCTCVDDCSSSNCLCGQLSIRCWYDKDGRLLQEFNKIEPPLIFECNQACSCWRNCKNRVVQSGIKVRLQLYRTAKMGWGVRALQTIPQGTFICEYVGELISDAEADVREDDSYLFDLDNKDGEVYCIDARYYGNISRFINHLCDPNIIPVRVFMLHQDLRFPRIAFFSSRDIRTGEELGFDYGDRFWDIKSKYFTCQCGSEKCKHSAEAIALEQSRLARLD
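Methyltransferase reactions run at room temperature for 2 h (20 nM enzyme, 500 nM biotin-H3K9 peptide, 20 uM SAM) after a 15 min compound preincubation; product detected by AlphaScreen beads and anti-H3K9me1 antibody.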
HP1b binding inh: blocks HP1-beta chromodomain binding to methylated histone tails; P83916; AlphaScreen HP1-beta / biotin-H3K9me3 peptide binding; Potency, µM (highest dose often 114 µM), for the others: at the highest dose activity change, negative = inhibition, usual class: inhibitors; actives 0.56% (n = 390,000); further: potency means the concentration at half of the fitted maximal effect; nearly all actives have a fitted effect of over 70% in size
Target sequence (P83916 whole entry, looked up): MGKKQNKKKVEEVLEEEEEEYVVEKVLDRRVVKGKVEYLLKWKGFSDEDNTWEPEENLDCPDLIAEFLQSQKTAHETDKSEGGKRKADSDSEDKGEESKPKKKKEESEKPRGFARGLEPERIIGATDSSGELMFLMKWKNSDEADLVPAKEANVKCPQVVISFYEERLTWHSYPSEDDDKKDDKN
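HP1-beta protein (50 nM final) preincubated 30 min at room temperature with biotinylated H3(1-18)K9me3 peptide (50 nM) in PBS pH 7.4, 0.01% Tween-20, then compound added for 30 min. AlphaScreen streptavidin donor/nickel chelate acceptor beads (10 ug/mL final), 30 min dark, luminescence read.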
CtBP-E1A blk: blocks the CtBP interaction with E1A; AlphaScreen GST-E1A/His-CtBP binding, 1536-well; stronger effect = lower value; activity change, % (no concentration beside the values); actives 0.49% (n = 340,000); AID 651724; in the data active means activity change below about -65%; inconclusive means mostly about -30% to -63%; further: on the % scale 0 is the no-effect control and ±100 the full control effect
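Homogeneous bead-based format: GST-tagged E1A captured on glutathione donor beads, His-tagged CtBP on nickel acceptor beads; compounds precede bead addition by 2 h at 37 °C.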
BAZ2B inh: blocks human BAZ2B; actives 4.4% (n = 360,000); Potency, µM (highest dose often 114 µM), for inactives: at the highest dose activity change, negative = inhibition, hits mostly inhibitors; Q9UIF8; AID 504333; AlphaScreen BAZ2B-H3K14Ac peptide displacement; further: potency means the concentration at half of the fitted maximal effect; on the % scale 0 is the no-effect control and ±100 the full control effect; nearly all actives have a fitted effect of over 60% in size
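Multi-concentration screen (max 110 uM) measuring displacement of acetylated histone H3 peptide from BAZ2B by AlphaScreen, using 50 nM protein, 50 nM peptide and 10 ug/mL streptavidin donor plus Ni-chelate acceptor beads.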
Six1-Eya2 inh: Six1/Eya2 interaction inhibition. AlphaScreen GST-Six1/His-Eya2 binding, biochemical; stronger effect = lower value. activity change, % (concentration not given with the values). actives 0.56% (n = 360,000); in the data active means activity change below about -65%; inconclusive means mostly about -30% to -63%; further: on the % scale 0 is the no-effect control and ±100 the full control effect
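Compounds are tested against tagged Six1 and Eya2 proteins bridged by glutathione donor and nickel acceptor beads; after a one-hour incubation at 37 °C without light, AlphaScreen emission is recorded.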
* marks the source's active call; other numbers are inactive results; ? = inconclusive; / = no result given; ! = a repeat was not active; [ ] = remark or other dose. Unless noted, the call rests on the fitted dose curve; in most records, active means well fitted inhibition curve with a large enough effect; inconclusive means small, poorly fitted or top-dose-only effect; inactive means no such curve, though single readings can be large or run the other way.

SMILES	JMJD2A Tudor inh	G9a inh	HP1b binding inh	CtBP-E1A blk	BAZ2B inh	Six1-Eya2 inh
O=[N+]([O-])c1cc(Cl)ccc1NCCc1ccccn1	44.7µM*	?	?	?	10µM*	-27.6
COc1ccc(OCc2ccc(-c3nc(C#N)c(NCc4cccnc4)o3)o2)cc1	31.6µM*	12.6µM*	-13.7%	/	17.8µM*	/
O=C1c2ccccc2C(=O)C1c1ccc(Cl)cc1	-19.0%	44.7µM*	9.0%	11.0	?	3.0
CC(=O)Nc1cc(C(=O)N2CCOCC2)ccc1S(=O)(=O)c1ccc(C)cc1	1.9%	23.0%[0.501 µM]	44.4%	-2.2	1.6%	-0.8
NC(=O)c1ccc(N2CCCCC2)c(N2C(=O)C3CC=CCC3C2=O)c1 (stereo not drawn)	-5.0%	1.3%[12.7 µM]	21.6%	-9.8	50.1µM*	2.2
COc1ccc(OC)c(NC(=O)CSc2nccn2-c2cc(C)cc(C)c2)c1	10µM*	15.8µM*	?	/	12.6µM*	/
Cc1ccc(-c2ccc(/C=N/N3C(=O)C4C5C=CC(C6CC56)C4C3=O)o2)c([N+](=O)[O-])c1 (stereo not drawn)	-25.2%[57.1 µM]	44.7µM*	-15.2%	-23.8	?	-23.7
O=C(O)CCc1ccc(-c2cccs2)n1CCC(=O)O	-28.5%	20µM*	28.2%	-0.5	?	-4.7
CC(NC(=O)C(C(=O)c1cccc([N+](=O)[O-])c1)n1cc(Cl)ccc1=O)c1ccccc1 (stereo not drawn)	-6.2%	?	27.8%	-3.3	-12.5%	7.5
C=CCC(NC(C)c1ccccc1)c1ccco1 (stereo not drawn)	2.51µM*	/	?	-4.0	50.1µM*	1.2
COCCn1c(=O)c(-c2ccc(OC)cc2)nc2cnc(N3CCN(C)CC3)nc21	/	8.0%[0.501 µM]	/	/	/	/
Cn1c(=O)c(CCc2ccccc2)nc2cnc(OCc3ccccc3)nc21	/	7.5%[0.501 µM]	/	/	/	/
COc1cc(NC(=O)c2cccc(Cl)c2)c(OC)cc1NC(=O)CN1CCOCC1	?	44.7µM*	15.1%	-13.6	?	-16.0
O=C(O/N=C\c1ccc(N2CCCCC2)c([N+](=O)[O-])c1)c1cccc(C(F)(F)F)c1	?	5.01µM*	?	-9.4	?	1.3
COc1ccc(N(CC(=O)NC2CC3CCC2C3)S(=O)(=O)c2ccc(C)cc2)cc1Cl (stereo not drawn)	/	/	/	1.1	/	3.0
CC1=C(C)C(C)=C(C#N)C(=C(C#N)C#N)N1	-18.9%	39.8µM*	5.7%	5.8	?	-4.5
COc1ccc(-c2ccc(N3C(c4ccsc4)=Cc4ccc(F)cc4C3c3c[nH]c4ccccc34)cc2)cc1 (stereo not drawn)	/	/	/	-6.2	/	-7.7
Cc1ccc(CC#N)c(-c2c(CC#N)ccc(C)c2C)c1C	/	/	/	1.2	/	6.7
Cc1ccccc1OCCC(=O)OCC(=O)N(C)c1c(N)n(Cc2ccccc2)c(=O)[nH]c1=O	-29.2%	44.7µM*	19.6%	16.6	-10.5%	-8.8
Cc1ccc2[nH]c(=O)c3cc(C(=O)N(C)C4CCCCC4)sc3c2c1	-12.0%	5.7%[59 µM]	40.8%	-15.1	-15.2%	8.0
CCOc1ccc(-c2nc3c(c(CC)nn3-c3ccccc3)c3cc(OC)c(OC)cc23)cc1	-2.6%	-7.6%[59 µM]	38.1%	/	3.2%	/
COc1ccc(C(N)c2csc(Nc3ncccn3)n2)cc1 (stereo not drawn)	/	/	/	-83.0*	/	-85.1*
Cc1ccc(S(=O)(=O)N/N=C/c2ccccc2O)cc1[N+](=O)[O-]	-10.9%	?	4.6%	0.3	-38.5%	0.1
O=C1c2cccc(O)c2C(=O)c2c(O)cccc21	/	7.94µM*	/	/	?	/
CCOC(=O)CC(NC(=O)CCS(=O)(=O)c1ccc2c(c1)n(C)c(=O)c(=O)n2C)c1ccc(C)cc1 (stereo not drawn)	4.2%	7.1%	29.5%	0.0	-18.6%	-1.8
SMILES	JMJD2A Tudor inh	G9a inh	HP1b binding inh	CtBP-E1A blk	BAZ2B inh	Six1-Eya2 inh
Cc1cn([C@H]2C[C@H](O)[C@@H](CCC(=O)NCCc3cnc[nH]3)O2)c(=O)[nH]c1=O	-26.7%	/	-17.2%	-7.1	/	-6.9
CC(N)(COP(=O)(O)O)C(=O)O (stereo not drawn)	/	32.0%[59 µM]	/	/	/	/
Cc1ccc(NC(=O)CCC(=O)NNC(=O)Nc2cccc(Cl)c2)c(C)c1	-16.2%	/	18.1%	-4.0	-5.6%	5.3
O=C(OCC(O)COC(=O)c1cccnc1)c1cccnc1	5.1%	4.7%	48.1%	/	0.6%	-10.7
CCOc1ccc2ncc3c(-c4cccc(OC)c4)nn(-c4ccccc4)c3c2c1	-31.3%	1.2%[59 µM]	19.2%	/	/	/
C=CCOc1ccc(C(=O)N(Cc2ccc(N(C)C)cc2)C2CCS(=O)(=O)C2)cc1 (stereo not drawn)	?	50.1µM*	-20.6%	-4.5	?	-13.8
O=C(NC(c1ccccc1)c1ccsc1)C1CCN(CCOc2ccc(Cl)cc2Cl)CC1 (stereo not drawn)	/	/	/	-8.8	/	-3.4
COc1cc(C2CC(=O)Oc3c2c(=O)n(C)c2ccccc32)cc(OC)c1OC (stereo not drawn)	-18.8%	-8.4%	?	/	50.1µM*	-1.3
CCN(CC)C(=O)[C@H]1C[C@H](CC(=O)NCc2ccco2)C(=O)N2CCc3c([nH]c4cc(-c5ccco5)ccc34)[C@]12C	50.1µM*	/	?	-14.3	/	-14.8
CCN(C(=O)COc1cc(OC)ccc1C(C)=O)C1CCS(=O)(=O)C1 (stereo not drawn)	-8.1%	23.2%[12.7 µM]	75.0%	/	-0.6%	21.7
CCn1c(C)c(C)c2cc(C(=O)NC3CCCCCC3)ccc21	?	-6.0%	-19.3%[57 µM]	/	35.5µM*	-4.4
Cc1ccc(C)c(S(=O)(=O)Nc2ccc(C(=O)NCCCN3CCOCC3)cc2)c1	-18.0%	5.5%	-12.8%	0.9	-4.8%	8.3
COc1ccc(NC(=S)c2ccncc2)cc1	-4.8%	-18.8%	29.1%	5.8	-8.5%	-6.3
COCCCNC(=O)c1csc([C@@H]2O[C@H](CO)[C@H](O)[C@H](O)[C@H]2O)n1	/	/	/	-6.2	/	0.3
COc1cccc(-c2nnc(SCC(=O)NC3CCCCC3)o2)c1	-15.4%	8.91µM*	-13.3%	/	-5.8%	/
CCc1cc(=O)oc2c(CN3CCCC3)c(O)c(Cl)cc12	-11.9%	15.7%[12.7 µM]	4.0%	-0.2	-0.2%	5.7
COC1C(CO)OC(n2c3c(Cl)cccc3c3c4c(c5c6cccc(Cl)c6[nH]c5c32)C(=O)NC4=O)C(O)C1O (stereo not drawn)	3.5%	/	22.8%	2.0	/	-1.7
COc1ccc(OCCN2CCOCC2)cc1	50.1µM*	31.6µM*	?	4.6	?	3.0

Screening data: PubChem BioAssay, National Center for Advancing Translational Sciences (NCATS)
